Our source for the binding signal values is publication PMC7862700, “An all-to-all approach to the identification of sequence-specific readers for epigenetic DNA modifications on cytosine”.

What all share (assay): DAPPL (digital affinity profiling via proximity ligation, sequencing); 10 mM Tris-HCl pH 7.5, 50 mM NaCl, 1 mM DTT, 4% glycerol, room temperature, 30 min; GST-TFs on glutathione beads, 16-mer random dsDNA library, 0.1% formaldehyde crosslink after washing; high values mean tight binding
Common to all, as to settings: protein: recombinant; tags: N-terminal GST; dsDNA, one strand shown

One assay deals with T1, ERF (Homo sapiens, UniProt P50548 1-548).
T1 sequence: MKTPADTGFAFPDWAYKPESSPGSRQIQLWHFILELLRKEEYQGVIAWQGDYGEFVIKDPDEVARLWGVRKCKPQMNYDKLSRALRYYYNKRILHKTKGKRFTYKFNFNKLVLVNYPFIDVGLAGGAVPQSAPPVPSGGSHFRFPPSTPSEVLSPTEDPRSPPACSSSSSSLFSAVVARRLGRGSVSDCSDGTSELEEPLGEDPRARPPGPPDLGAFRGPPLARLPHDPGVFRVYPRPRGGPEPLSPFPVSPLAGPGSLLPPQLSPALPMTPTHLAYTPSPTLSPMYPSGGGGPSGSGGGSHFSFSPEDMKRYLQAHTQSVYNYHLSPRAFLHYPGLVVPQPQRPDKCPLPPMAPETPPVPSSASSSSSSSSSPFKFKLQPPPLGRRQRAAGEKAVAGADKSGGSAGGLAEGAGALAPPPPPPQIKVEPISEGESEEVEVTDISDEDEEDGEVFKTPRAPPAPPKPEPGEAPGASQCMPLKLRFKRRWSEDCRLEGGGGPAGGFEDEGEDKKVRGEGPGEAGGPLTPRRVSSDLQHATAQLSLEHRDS
In a few lines:
(§1)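 Yeast served to express human transcription factors as GST fusions, which were then captured on glutathione beads and labelled with DNA barcodes. Pooled with a tag-only sample, they were incubated with 200 nmole of a 16-mer random double-stranded DNA library for 30 min at room temperature in Tris/NaCl/DTT/glycerol buffer, washed, crosslinked with 0.1% formaldehyde, ligated by proximity, amplified by PCR and sequenced. Dividing each hexamer's read frequency for a factor by its frequency for the tag-only sample gives the binding signal.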

In a further assay the target is T2, ETV3L (Homo sapiens, UniProt Q6ZN32 1-361).
T2 sequence: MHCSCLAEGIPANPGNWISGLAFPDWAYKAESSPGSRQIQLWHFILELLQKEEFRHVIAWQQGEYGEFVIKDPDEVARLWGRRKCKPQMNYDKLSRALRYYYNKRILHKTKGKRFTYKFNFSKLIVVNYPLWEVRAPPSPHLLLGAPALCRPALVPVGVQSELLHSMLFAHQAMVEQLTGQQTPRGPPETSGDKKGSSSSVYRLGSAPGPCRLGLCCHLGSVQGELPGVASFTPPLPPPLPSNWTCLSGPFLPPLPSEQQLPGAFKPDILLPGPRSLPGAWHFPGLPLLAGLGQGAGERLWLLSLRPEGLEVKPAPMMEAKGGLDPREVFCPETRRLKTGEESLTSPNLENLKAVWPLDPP
In a few lines:
as §1

A further assay deals with T3, ETS2 (Homo sapiens, UniProt P15036 1-469).
T3 sequence: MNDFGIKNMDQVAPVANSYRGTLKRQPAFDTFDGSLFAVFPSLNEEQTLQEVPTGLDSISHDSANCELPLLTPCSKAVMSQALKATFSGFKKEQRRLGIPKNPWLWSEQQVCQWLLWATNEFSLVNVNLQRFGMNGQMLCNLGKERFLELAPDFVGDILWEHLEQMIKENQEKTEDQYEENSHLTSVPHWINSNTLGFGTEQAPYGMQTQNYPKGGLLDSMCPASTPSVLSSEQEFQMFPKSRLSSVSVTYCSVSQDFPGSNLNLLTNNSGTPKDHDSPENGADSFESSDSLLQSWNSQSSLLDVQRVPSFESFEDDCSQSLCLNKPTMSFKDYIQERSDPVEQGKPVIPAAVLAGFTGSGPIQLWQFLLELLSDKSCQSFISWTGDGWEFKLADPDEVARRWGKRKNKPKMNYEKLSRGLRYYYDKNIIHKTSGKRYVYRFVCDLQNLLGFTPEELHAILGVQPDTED
The gist of the method:
as §1

The target in the next assay is T4, SPDEF (Homo sapiens, UniProt O95238 1-335).
T4 sequence: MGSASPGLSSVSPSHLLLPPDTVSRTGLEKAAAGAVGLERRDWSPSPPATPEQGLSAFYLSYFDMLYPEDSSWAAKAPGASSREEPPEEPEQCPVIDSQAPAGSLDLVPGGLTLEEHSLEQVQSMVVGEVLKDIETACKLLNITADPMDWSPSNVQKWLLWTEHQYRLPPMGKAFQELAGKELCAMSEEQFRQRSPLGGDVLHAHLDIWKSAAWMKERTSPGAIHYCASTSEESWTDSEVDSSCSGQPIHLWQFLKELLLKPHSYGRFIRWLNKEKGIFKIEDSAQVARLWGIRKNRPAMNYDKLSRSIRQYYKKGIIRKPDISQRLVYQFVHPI
In a few lines:
as §1

In the next assay the target is T5, ETV7 (Homo sapiens, UniProt Q9Y603 1-341).
T5 sequence: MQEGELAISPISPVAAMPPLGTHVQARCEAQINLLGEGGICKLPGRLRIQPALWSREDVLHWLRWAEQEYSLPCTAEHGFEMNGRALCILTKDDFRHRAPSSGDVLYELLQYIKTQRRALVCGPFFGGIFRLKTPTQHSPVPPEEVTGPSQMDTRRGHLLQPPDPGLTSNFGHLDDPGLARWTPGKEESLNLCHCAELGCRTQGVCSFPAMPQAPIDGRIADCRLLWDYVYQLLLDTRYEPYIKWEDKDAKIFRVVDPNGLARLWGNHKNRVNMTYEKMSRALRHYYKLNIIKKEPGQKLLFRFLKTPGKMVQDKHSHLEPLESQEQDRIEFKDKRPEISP
In a few lines: as §1

The target in the next assay is T6, ELF5 (Homo sapiens, UniProt Q9UKW6-2 1-255).
T6 sequence: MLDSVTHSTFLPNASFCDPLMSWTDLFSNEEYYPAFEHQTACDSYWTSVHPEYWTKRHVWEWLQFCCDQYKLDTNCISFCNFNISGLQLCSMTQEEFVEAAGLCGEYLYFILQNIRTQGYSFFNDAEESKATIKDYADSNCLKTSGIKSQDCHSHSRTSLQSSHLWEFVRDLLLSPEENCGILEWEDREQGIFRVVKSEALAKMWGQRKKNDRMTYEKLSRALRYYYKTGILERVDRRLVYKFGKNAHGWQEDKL
In a few lines: as §1

The target of a further assay is T7, ETV3 (Homo sapiens, UniProt P41162-2 1-143).
T7 sequence: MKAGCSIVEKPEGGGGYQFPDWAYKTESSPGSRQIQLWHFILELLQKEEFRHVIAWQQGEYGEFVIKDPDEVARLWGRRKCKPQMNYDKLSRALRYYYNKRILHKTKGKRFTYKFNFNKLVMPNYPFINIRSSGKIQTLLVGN
The gist of the method: as §1

The target in another assay is ETV6 (Homo sapiens, UniProt P41212 1-452). In a few lines: as §1
ETV6, sequence (P41212 whole entry): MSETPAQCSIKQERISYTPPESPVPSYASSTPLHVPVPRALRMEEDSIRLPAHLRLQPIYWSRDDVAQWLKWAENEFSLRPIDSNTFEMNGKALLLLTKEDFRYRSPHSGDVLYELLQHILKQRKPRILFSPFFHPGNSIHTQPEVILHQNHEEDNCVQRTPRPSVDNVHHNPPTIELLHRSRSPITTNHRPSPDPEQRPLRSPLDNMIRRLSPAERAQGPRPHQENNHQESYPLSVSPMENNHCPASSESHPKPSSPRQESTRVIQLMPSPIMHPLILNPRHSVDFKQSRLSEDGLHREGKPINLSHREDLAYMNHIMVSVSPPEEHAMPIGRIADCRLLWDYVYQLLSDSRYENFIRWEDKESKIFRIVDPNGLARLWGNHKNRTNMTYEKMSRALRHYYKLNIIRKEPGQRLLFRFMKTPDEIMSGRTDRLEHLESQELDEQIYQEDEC

In the case of CCCCTT, the binding signal is 1.53 fold enrichment (6-mer frequency, TF over GST control) with ERF; 1.47 fold enrichment (6-mer frequency, TF over GST control) with ETV3L; 1.51 fold enrichment (6-mer frequency, TF over GST control) with ETS2; 1.5 fold enrichment (6-mer frequency, TF over GST control) in the assay with SPDEF; 1.56 fold enrichment (6-mer frequency, TF over GST control) with ETV7; 1.64 fold enrichment (6-mer frequency, TF over GST control) in the assay with ELF5. Besides, the binding signal is 1.51 fold enrichment (6-mer frequency, TF over GST control) in the assay with ETV3 and 1.51 fold enrichment (6-mer frequency, TF over GST control) with ETV6.

For the sequence TAGATT, the binding signal in the assay with ERF was 1.37 fold enrichment (6-mer frequency, TF over GST control); with ETV3L, 1.31 fold enrichment (6-mer frequency, TF over GST control); with ETS2, 1.13 fold enrichment (6-mer frequency, TF over GST control); in the assay with SPDEF it was 1.15 fold enrichment (6-mer frequency, TF over GST control); in the assay with ETV7, 1.22 fold enrichment (6-mer frequency, TF over GST control); with ELF5, 1.11 fold enrichment (6-mer frequency, TF over GST control). The binding signal was 1 fold enrichment (6-mer frequency, TF over GST control) with ETV3 and 1.17 fold enrichment (6-mer frequency, TF over GST control) with ETV6.

With CACAAA, the binding signal with ERF was 1.18 fold enrichment (6-mer frequency, TF over GST control); with ETV3L, 1.16 fold enrichment (6-mer frequency, TF over GST control); with ETS2, 1.16 fold enrichment (6-mer frequency, TF over GST control); with SPDEF, 1.12 fold enrichment (6-mer frequency, TF over GST control); with ETV7 it was 1.01 fold enrichment (6-mer frequency, TF over GST control); with ELF5 it was 1.1 fold enrichment (6-mer frequency, TF over GST control). Besides, the binding signal was 1.09 fold enrichment (6-mer frequency, TF over GST control) with ETV3 and 1.08 fold enrichment (6-mer frequency, TF over GST control) in the assay with ETV6.

In the case of TGGTAC, the binding signal in the assay with ERF is 1.11 fold enrichment (6-mer frequency, TF over GST control); with ETV3L, 1.21 fold enrichment (6-mer frequency, TF over GST control); with ETS2, 1.19 fold enrichment (6-mer frequency, TF over GST control); in the assay with SPDEF, 1.11 fold enrichment (6-mer frequency, TF over GST control); with ETV7, 1.14 fold enrichment (6-mer frequency, TF over GST control); with ELF5, 1.14 fold enrichment (6-mer frequency, TF over GST control). The binding signal with ETV3 is 1.14 fold enrichment (6-mer frequency, TF over GST control); with ETV6, 1.14 fold enrichment (6-mer frequency, TF over GST control).

Consider CCTCTG, for which the binding signal in the assay with ERF is 1.65 fold enrichment (6-mer frequency, TF over GST control); with ETV3L it was 1.36 fold enrichment (6-mer frequency, TF over GST control); in the assay with ETS2, 1.42 fold enrichment (6-mer frequency, TF over GST control); with SPDEF, 1.54 fold enrichment (6-mer frequency, TF over GST control); in the assay with ETV7, 1.79 fold enrichment (6-mer frequency, TF over GST control); with ELF5 it was 1.5 fold enrichment (6-mer frequency, TF over GST control). For the same sequence, the binding signal was 1.64 fold enrichment (6-mer frequency, TF over GST control) in the assay with ETV3 and 1.39 fold enrichment (6-mer frequency, TF over GST control) with ETV6.

Regarding CCGACT, the binding signal with ERF was 1.5 fold enrichment (6-mer frequency, TF over GST control); in the assay with ETV3L, 1.6 fold enrichment (6-mer frequency, TF over GST control); in the assay with ETS2, 1.54 fold enrichment (6-mer frequency, TF over GST control); in the assay with SPDEF, 1.45 fold enrichment (6-mer frequency, TF over GST control); with ETV7, 1.32 fold enrichment (6-mer frequency, TF over GST control); with ELF5, 1.41 fold enrichment (6-mer frequency, TF over GST control). Further, the binding signal with ETV3 was 1.34 fold enrichment (6-mer frequency, TF over GST control); with ETV6 it was 1.51 fold enrichment (6-mer frequency, TF over GST control).

For the sequence CCTGCC, the binding signal with ERF was 1.3 fold enrichment (6-mer frequency, TF over GST control); with ETV3L, 1.24 fold enrichment (6-mer frequency, TF over GST control); with ETS2 it was 1.23 fold enrichment (6-mer frequency, TF over GST control); in the assay with SPDEF, 1.31 fold enrichment (6-mer frequency, TF over GST control); with ETV7, 1.33 fold enrichment (6-mer frequency, TF over GST control); with ELF5 it was 1.35 fold enrichment (6-mer frequency, TF over GST control). The binding signal with ETV3 was 1.28 fold enrichment (6-mer frequency, TF over GST control); with ETV6, 1.36 fold enrichment (6-mer frequency, TF over GST control).
